Laboratory results reported in PubChem BioAssay (Tox21).
Results filed as inconclusive are left out. Activity calls are given as the source filed them. The call rests on the fitted dose curve; in most records, active means well fitted inhibition curve with a large enough effect in the repeat runs; inconclusive means weak or mixed curves; inactive means flat fitted curve, though single readings scatter.

molecular target: Luciferin 4-monooxygenase (Photinus pyralis) (UniProt P08659); assay: qHTS assay to identify small molecule inhibitors of firefly luciferase (AID 1224835); further: nearly all actives have a fitted effect of over 25% in size; conditions: purified P. pyralis luciferase, luminescence inhibition; series mostly up to 115 µM; activity change, negative = inhibition: at the top concentration
From the text: U.S. Tox21 Program National Center for Advancing Translational Sciences [NCATS] NIH Chemical Genomics Center [NCGC] U.S. Environmental Protection Agency [EPA] National Institutes of Environmental Health Sciences [NIEHS] National Toxicology Program [NTP] U.S. Food and Drug Administration [FDA] Tox21 Assay Overview: Firefly (Photinus pyralis) luciferase is one of the most commonly used transcriptional reporters. Firefly luciferase reporter-gene assays are generally considered one of the most sensitive assay types (Wood, 1995; Wood, 1998). However, it was initially observed, in 1991, by Thompson et al., that compounds that resemble the substrates of firefly luciferase (FLuc) can act as competitive inhibitors of the enzyme, and that these compounds, upon interaction with luciferase in the cell, can actually stabilize the protein and increase its half-life. Previous profiling work by other groups to determine the prevalence of compounds that affect FLuc enzymatic activity (PubChem AID 411) identified that ~3% of the MLSMR library (then at ~72K) inhibited FLuc. […] Thus the Tox21 10K library is profiled for activity against FLuc using a biochemical assay of purified FLuc and KM concentrations of FLuc substrates (D-luciferin and ATP).
These assay plates were then treated with 23nL of compound or DMSO using a Kalypsys pin tool, which allows for delivery of a 6-point interplate titration of each compound to the assay plate (quantitative HTS.) 1 uL of firefly luciferase mix (containing 50 mM Tris acetate, pH 7.6, 0.04 uM P. pyralis luciferase, 0.01% Tween, 0.05% BSA and dH2O) was then delivered by FRD to each well. Luciferase activity was then measured using a ViewLux CCD imager.
On the % scale 0 is the no-effect control and ±100 the full control effect.

Sequence of Luciferin 4-monooxygenase (Photinus pyralis) (P08659 whole entry, looked up): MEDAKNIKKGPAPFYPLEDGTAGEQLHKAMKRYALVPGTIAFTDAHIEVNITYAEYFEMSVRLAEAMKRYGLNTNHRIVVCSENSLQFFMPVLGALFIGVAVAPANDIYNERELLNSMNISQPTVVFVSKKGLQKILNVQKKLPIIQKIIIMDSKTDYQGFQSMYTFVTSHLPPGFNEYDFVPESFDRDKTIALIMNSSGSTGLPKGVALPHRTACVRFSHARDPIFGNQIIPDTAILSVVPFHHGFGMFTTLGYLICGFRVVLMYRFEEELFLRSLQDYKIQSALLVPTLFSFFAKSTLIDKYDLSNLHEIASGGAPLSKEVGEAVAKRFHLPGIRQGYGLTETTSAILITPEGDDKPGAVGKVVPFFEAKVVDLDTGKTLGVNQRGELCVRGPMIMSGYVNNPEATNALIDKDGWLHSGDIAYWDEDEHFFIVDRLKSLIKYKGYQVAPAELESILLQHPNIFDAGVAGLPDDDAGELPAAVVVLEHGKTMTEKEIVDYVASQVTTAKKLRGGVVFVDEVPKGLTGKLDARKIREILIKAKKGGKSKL

| Compound | Potency | activity change, negative = inhibition |
| --- | --- | --- |
| O=C(Oc1ccccc1)c1ccc2ccccc2c1O | 2.52 µM (active) | – |
| CCOC(=O)C(C)O (stereo not given) | – | 0% (inactive) |
| Nc1nc2ccc(OC(F)(F)F)cc2s1 | 24.5 µM (active) | – |
| CC(=O)NNC(C)=O | – | 3.16% (inactive) |
| CC(C)N(C)C | – | 8.89% (inactive) |
| CCCC(=O)OC(=O)CCC | – | 2.25% (inactive) |
| CC(C)OC(=O)c1ccccc1C(=O)OC(C)C | – | 0.531% (inactive) |
| O=c1[nH][nH]c(=O)c2cc([N+](=O)[O-])ccc12 | – | 2.38% (inactive) |
| CCCCCCC(CO)CCCC (stereo not given) | – | 1.01% (inactive) |
| O=c1[nH]c2cc(C(F)(F)F)c(N3CCOCC3)cc2n(CP(=O)(O)O)c1=O | – | -1.13% [at 52.9 µM] (inactive) |
| Cc1ccc(N(CCO)CCO)cc1 | – | -1.78% (inactive) |
| O=CNNC=O | – | 4.15% (inactive) |
| c1ccc2sc(SSc3nc4ccccc4s3)nc2c1 | 10.7 µM (active) | – |
| CCCOC(=O)c1c(Cl)c(Cl)c(Cl)c(Cl)c1C(=O)OCCC | – | -0.599% (inactive) |
| CCN(CC)CCOC(=O)C(c1ccccc1)c1ccccc1 | – | -5.71% [at 52.9 µM] (inactive) |
| CCN(CC)C(=O)N1CCN(C)CC1 | – | -1% [at 52.9 µM] (inactive) |
| COc1ccc(C)cc1 | – | 1.61% (inactive) |
| O=C1OC(=O)c2c(Br)c(Br)c(Br)c(Br)c21 | – | -0.521% (inactive) |
| Cc1cc(CCCOc2c(C)cc(-c3noc(C(F)(F)F)n3)cc2C)on1 | – | -1.18% [at 52.9 µM] (inactive) |
| Cc1ccc2nc(N)[nH]c(=O)c2c1Sc1ccncc1 | – | -6.85% [at 52.9 µM] (inactive) |

| Compound | Potency | activity change, negative = inhibition |
| --- | --- | --- |
| COc1ccc(C2C(=O)c3ccccc3C2=O)cc1 | 3.09 µM (active) | – |
| CCCCCCCC(=O)OCCCCCC | – | -1.02% (inactive) |
| CCC(Cl)CC(Cl)C(Cl)C(Cl)C(Cl)C(C)Cl (stereo not given) | – | -6.92% [at 23.6 µM] (inactive) |
| Nc1ccc(S(=O)(=O)NCc2ccccc2)cc1 | – | -5.63% [at 52.9 µM] (inactive) |
| CC(C)c1ccc(C#N)cc1 | – | -1.89% (inactive) |
| Nc1nc(-c2ccc([N+](=O)[O-])cc2)cs1 | – | -15.7% (inactive) |
| CCCCCCCCCCCCCC(=O)OCC(O)CO (stereo not given) | – | -3.44% (inactive) |
| CCCc1nc2c(C)cc(-c3nc4ccccc4n3C)cc2n1Cc1ccc(-c2ccccc2C(=O)O)cc1 | 13.8 µM (active) | – |
| CC(C)c1ccc(C(=O)N=C(N)N)cc1S(C)(=O)=O | – | -4.17% [at 52.9 µM] (inactive) |
| COc1ccc(/C=C/C(=O)c2ccc(OC)cc2OC)cc1 | 17.4 µM (active) | – |
| CCCCCc1ccco1 | – | -1.08% [at 52.9 µM] (inactive) |
| OCC(CO)n1cnc(-c2ccc(F)cc2)c1-c1ccnc(Oc2ccccc2)n1 | – | -3.27% (inactive) |
| C=C(C)C(=O)OCCC(F)(F)C(F)(F)C(F)(F)C(F)(F)C(F)(F)C(F)(F)F | – | -0.0878% (inactive) |
| [Cl][Nd]([Cl])[Cl] | 39.9 µM (active) | – |
| ClC1=C(Cl)C1(Cl)Cl | – | 8.06% (inactive) |
| CSSc1ccoc1C | – | -1.76% (inactive) |
| CC(C)(O)c1coc(S(=O)(=O)NC(=O)Nc2c3c(cc4c2CCC4)CCC3)c1 | – | 1.84% (inactive) |
| CC1CCc2nccnc21 (stereo not given) | – | 2.51% (inactive) |
| O=C(O)CCCc1c[nH]c2ccccc12 | – | -9.66% (inactive) |
| COc1ccc(-c2cc(=S)ss2)cc1 | 15.5 µM (active) | – |
